# Many of the other results were omitted from the sample, so hits are more common in it than they were.
# ERK EGF block – inhibitors of EGF-stimulated ERK signaling pathway; actives 0.41% (n = 130,000); AID 1454; HEK293-V1b, EGF-stimulated phospho-ERK AlphaScreen; Potency, µM (highest dose often 11.5 µM), hits mostly inhibitors; active = well fitted inhibition curve with a large enough effect; also: nearly all actives have a fitted effect of over 55% in size
#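 EGF-stimulated (25 nM, 5 min) phospho-ERK in HEK293 cells stably expressing V1b, cells pretreated 30 min with compound at 37C. Homogeneous AlphaScreen read on lysates.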
# A number is an active result; i = inactive; ! = not confirmed by another sample.
SMILES,ERK EGF block
CN1C(=O)/C(=C/C=C2/CCCN2C)N(C)C1=S,i
C/C=C\C[C@@H](C)[C@@H](O)[C@H]1C(=O)N[C@@H](CC)C(=O)N(C)CC(=O)N(C)[C@@H](CC(C)C)C(=O)N[C@@H](C(C)C)C(=O)N(C)[C@@H](CC(C)C)C(=O)N[C@@H](C)C(=O)N[C@H](C)C(=O)N(C)[C@@H](CC(C)C)C(=O)N(C)[C@@H](CC(C)C)C(=O)N(C)[C@@H](C(C)C)C(=O)N1C,i
COc1cccc(/C=N/Nc2ncnc3c2ncn3Cc2ccccc2)c1O,13µM
COC(=O)[C@@H]1C[C@H]1[C@@H](NC(=O)c1cc(C)nn1C)c1ccccc1,i
CC(C)C[C@@H](CC(=O)N[C@H](CC(=O)N[C@@H]1CCCC[C@H]1C(=O)N[C@H](CC(=O)N[C@@H](CCC(=O)O)CC(=O)O)Cc1ccccc1)C(C)C)NC(=O)[C@@H]1CNCC[C@H]1N,i
COc1ccc2[nH]c3c(N4CCc5ccccc5C4)ncnc3c2c1,32µM
O=C(/C=C/c1cccnc1)/C=C/c1cccnc1,10µM
COc1ccc(NC(=O)N2CCC3(CC2)CCN(C(=O)c2cccc(F)c2)CC3)cc1,i
C=CC(C1=CC(=O)C(OC)=CC1=O)c1ccc(O)cc1 (stereo not given),i
COc1ccc(C2C3(C#N)C(N)=NC(OC)(OC)C23C#N)cc1 (stereo not given),25µM
CC12C=C(/C=C/CCc3ccco3)C(C)(C1)[C@H](CCc1ccco1)CC2=O (stereo not given in full),i
CC1=NN(c2ccccc2)C(=O)/C1=C/C=C/c1ccc(N(C)C)cc1,7.1µM
COc1c(O)cc2c(c1O)[C@@H]1O[C@@H](CO)[C@@H](O)[C@@H](O)[C@@H]1OC2=O,i
CCOC(=O)c1c(NC(=O)c2ccc(C)cc2)sc2c1CC(C)(C)NC2(C)C,i
CC(=O)OC[C@@]12C(=O)[C@@H](O)[C@@H](C)[C@]3(C[C@@H](c4ccoc4)O[C@@H]3OC(C)=O)[C@H]1CCC[C@]21CO1,i
N.N.O=C(O)C1(C(=O)O)CCC1.[Pt],i
O=C(Nc1ccc(OC(F)(F)F)cc1)N1CCN(c2ccnc3cc(Cl)ccc23)CC1,i
CC(C)C[C@@H](CC(=O)N[C@@H](CCCN)CC(=O)N[C@@H]1CCCC[C@H]1C(=O)N[C@H](CC(=O)N[C@@H](CCC(=O)O)CC(=O)O)Cc1c[nH]c2ccccc12)NC(=O)[C@@H]1CCCC[C@H]1N,i
Nc1nc(Cl)nc2c1ncn2[C@@H]1O[C@H](COP(=O)(O)OP(=O)(O)OP(=O)(O)O)[C@H](O)[C@H]1O,i
COc1ccccc1CN1CCCC2(CCN(C(=O)c3ccco3)CC2)C1,i
N#Cc1ccc(CN2CCCC3(CCN(C(=O)c4ccncc4)CC3)C2)cc1,i
Cn1cc(C=O)c2ccccc21,i
Cc1cc(/C=C2\NC(=S)N(C)C2=O)ccc1N1CCCC1,i
N#CC(Cc1ccc(O)c(O)c1)C(=O)N1CCc2ccccc21 (stereo not given),i
COc1ccc(Nc2ccc(S(=O)(=O)N3CCCCCC3)cc2[N+](=O)[O-])cc1,20µM
SMILES,ERK EGF block
COCC(=O)N1CCC2(CCCN(Cc3nccs3)C2)CC1,i
CCC1=C2CC[C@H]3C(=O)N(c4ccccc4)C(=O)[C@H]3[C@H]2[C@@]2(Cc3ccccc3)C(=NCCc3c[nH]c4ccccc34)OC(=O)N2C1=O,i
COc1ccc(NC(=O)N2CCCC3(CCN(C(=O)c4csnn4)CC3)C2)cc1,i
N=c1n(CCN2CCCCC2)c2ccccc2n1CC(=O)c1ccc(Cl)c(Cl)c1,28µM
CCSC1=NSC2=NC(=O)/C(=C\c3coc4ccccc4c3=O)C(=N)N12,32µM
CC1(C)CCC2(C(=O)O)CC[C@]3(C)C(=CCC4[C@]5(C)CCC(O)C(C)(C)C5C(O)C[C@]43C)C2C1 (stereo not given in full),i
Cc1cc(Cl)ccc1OCC(=O)N1CCCN(C(=O)COc2ccc(Cl)cc2C)CC1,32µM
CN(CCC#N)C(=O)CC(Cc1ccccc1)C1CCOC(C)(C)C1 (stereo not given),i
O=c1cc(O)c2ccc(O)cc2o1,i
COc1ccccc1N1CCN(CCCCNS(=O)(=O)c2cccc3c(N(C)C)cccc23)CC1,i
Cc1ccccc1Nc1oc(-c2ccccc2)nc1CCc1ccccc1,i
CCCCC[C@H](O)/C=C/C=C\C/C=C\CCCCCCC(=O)O,i
COc1ccc(C(=O)N2CCC3(CCCN(Cc4ccccc4OC)C3)CC2)cc1,i
CC[C@H]1C2=C3C(CC[C@H]4C(OCc5ccc(F)cc5C(F)(F)F)OC[C@](C)([C@@H]34)N(C(=O)OC(C)(C)C)C2)C2COC(=O)OCC21 (stereo not given in full),i
Cc1ccc(/C=N/NC(=O)c2ccccc2OCc2cccc(Br)c2)o1,22µM
CC1=NN(c2ccccc2)C(=O)/C1=C\c1cn(C)c2ccccc12,14µM
Cc1ccc(SC[C@H](c2ccccc2)N2CCN(C)CCC2=O)cc1,i
CC(C)CN1CCC(=O)N([C@H](CSc2ccc(Br)cc2)c2ccccc2)CC1,i
CCC[C@@H]1O[C@@H]2C[C@@H]3[C@H]4CCC5=CC(=O)C=C[C@@]5(C)[C@H]4[C@H](O)C[C@@]3(C)[C@@]2(C(=O)CO)O1,i
Cc1noc(C)c1C(=O)N1CCC[C@@]2(CCN(C(=O)Nc3ccccc3)C2)C1,i
Cc1ccc2c(Cl)cc(Cl)c(OCC(=O)N3CCCC3)c2n1,i
CC1=NN(CCC#N)C(=O)/C1=C/c1ccc(N(C)C)cc1,i
CCCCCCCCNC(C)C(O)c1ccc(SC(C)C)cc1 (stereo not given),35µM!
COC(=O)c1ccc(C(NC(=O)OCc2ccccc2)/C(=C/[C@@H](C)C(=O)N(C)C)c2cccnc2)cc1 (stereo not given in full),i
CC(C)(CO)[C@H](O)C(=O)NCCCO,i
Cc1cccc(N2NC(=O)/C(=C/c3ccc(-c4ccc(Cl)c(C(=O)O)c4)o3)C2=O)c1,i
COC(=O)[C@H]1[C@@H]2C[C@H]3c4[nH]c5ccccc5c4CCN3C[C@@H]2CC[C@@H]1O,i
O=C(CN1CCSC1=NCc1ccccc1)c1ccc(Cl)c(Cl)c1,i
